Assay outcomes as filed in PubChem BioAssay.
A selection: hits, their analogues and other compounds. The true share with any hit is near 4.1%.
aSyn UTR inh – MLPCN primary screen, SNCA 5' untranslated region | inhibition, % (tested at 7.5 µM) | hit rate 0.82% among 300,000 | AID 1813, 2009 | alpha-synuclein 5'UTR reporter, inhibitor activity; in the data active = inhibition above about 60%;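 note: H4 neuroglioblastoma cells stably carrying SNCA 5'UTR luciferase fusion; 0% = DMSO wells and 100% = positive control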
697 NFkB inh – inhibitors of PMA/ionomycin-induced NF-kB reporter, 697 cells, primary screen, B-cell NF-kB inhibitor project, cell-based, luminescence, uHTS; 697 B-cell NF-kB luciferase reporter, 16 h; inhibition, % at 4 µM; hit rate 0.33% among 330,000; AID 435022, 2010; in the data active = inhibition above about 35%
KLF5 inh – KLF5 expression inhibitors, primary screen, DLD-1 cells, luminescence. inhibition, % at 5 µM. hit rate 0.23% among 290,000. AID 1700, 2009. DLD-1 KLF5 promoter-luciferase reporter;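 active = inhibition above a per-plate limit of that plate's mean compound inhibition plus 3 SD, cut at about 60% in these data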;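 note: 0% = DMSO wells and 100% = LY294002 at 200 µM; higher means less KLF5 promoter-driven luciferase light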
Gli-Sufu antag – Gli-Sufu pathway antagonists, primary screen, luciferase luminescence, Sufu-KO-LIGHT cells, uHTS | Sufu-KO-LIGHT fibroblasts, Gli luciferase reporter luminescence | inhibition, % at 5 µM | hit rate 0.74% among 340,000;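 active = inhibition above about 55%, limit read from the data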;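 note: 0% = DMSO-treated cells and 100% = wells with medium but no cells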
Mdm2 MdmX PPI – inhibitors of human Mdm2-MdmX association, primary screen, cell-based, luminescence, split luciferase, SaOS-2, uHTS; Protein Mdm4 (Homo sapiens) + E3 ubiquitin-protein ligase Mdm2 (Homo sapiens), …; SaOS-2 split-luciferase Mdm2/MdmX complementation; inhibition, % at 8 µM; hit rate 3% among 330,000; AID 485346, 2010;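 active = inhibition of at least 50% at 8 µM in the primary screen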
Jurkat NFkB inh – inhibitors of induced NF-kB luciferase reporter, primary screen, TCR NF-kB activation inhibitor project, cell-based, luminescence, uHTS; hit rate 0.53% among 330,000; inhibition, % at 4 µM; Jurkat, PMA/ionomycin-induced NF-kB luciferase reporter; in the data active = inhibition above about 50%
Mdm2-MdmX conf – Mdm2-MdmX complex disruptors, retested hits, confirmation, luminescence, single concentration | shares compounds with Mdm2 MdmX PPI | Mdm2-MdmX binding, luminescent assay | inhibition, % at 8 µM | hit rate 55% among 10,000; in the data active = inhibition above about 40%
FLuc counter – full-length luciferase signal inhibition, confirmation, counter-screen for Mdm2/MdmX interaction inhibitor project, cell-based, single concentration, SaOS-2. shares compounds with Mdm2 MdmX PPI. SaOS-2 full-length luciferase counterscreen, luminescence. inhibition, % at 8 µM. hit rate 77% among 6,200. AID 504607, 2011;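 active = mean inhibition at 8 µM reaching about 37%, which flags the compound as non-specific, limit read from the data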;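 note: p53-null SaOS-2 cells with luciferase driven by a doxycycline-inducible promoter; compound on cells about two nights before reading with doxycycline added after day one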
* hit, by the source's call; ? = inconclusive; . = no result shown.

SMILES	aSyn UTR inh	697 NFkB inh	KLF5 inh	Gli-Sufu antag	Mdm2 MdmX PPI	Jurkat NFkB inh	Mdm2-MdmX conf	FLuc counter
Cc1ccccc1-n1c(SCC(=O)N/N=C/c2c(C)nn(-c3ccccc3)c2C)nc2ccccc2c1=O	?	-19.8	6.4	5.3	48.0	-8.6	.	.
OCCC1CN(Cc2nc3ccccc3s2)CCN1CCc1ccccc1 (centres undefined)	-3.1	11.2	-4.1	18.6	-16.6	4.2	.	.
Cc1ccc(C(C)C)cc1NC(=O)Nc1ccc([N+](=O)[O-])cc1	44.6	11.9	-5.5	1.8	89.1*	1.0	81.5*	41.7*
CC(C)(C)c1ccc2c(c1)OC(C(=O)N/N=C\c1ccncc1)CO2 (centres undefined)	5.2	-0.4	8.9	-4.0	-34.7	-7.0	.	.
O=C(c1cccc([N+](=O)[O-])c1)N1CCc2ccccc21	36.9	3.6	-11.0	-3.4	15.2	-9.9	.	.
CCc1ccc2c(Cl)c(C(=O)N/N=C/c3c[nH]c4ccccc34)sc2c1	11.8	-20.2	-39.1	-16.2	46.5	12.8	.	.
COc1cc(/C=C/C(=O)OCC(=O)c2ccc(S(=O)(=O)N3CCCCC3)cc2)cc(OC)c1OC	.	-10.8	.	-5.7	56.0*	-10.5	34.5	.
CN(C)CCCN(C(=O)CCc1ccccc1)c1nc2ccc(Br)cc2s1	-10.3	3.1	-10.7	41.8	57.7*	5.0	36.8	51.7*
Cc1cc(OC(=O)c2ccccc2C(F)(F)F)c([N+](=O)[O-])c(=O)[nH]1	-8.3	7.3	-18.4	.	10.8	-1.5	.	.
Cc1ccccc1OCCNc1cc(N2CC(C)NC(C)C2)ccc1[N+](=O)[O-] (centres undefined)	-37.3	13.2	-7.0	24.3	80.5*	9.2	30.1	.
O=C(O)c1cc(-c2cccs2)nn1-c1cccc(Cl)c1	25.3	18.6	0.8	-13.7	-5.6	7.8	.	.
Cc1ccc(NC(=O)/C=C/c2ccc3c(c2)OCO3)nc1	-109.2	-92.6	-86.6	-108.0	-241.5	-104.2	.	.
Fc1ccc(NC(=S)NNc2ncc(C(F)(F)F)cc2Cl)c(F)c1	27.4	-32.5	-0.8	24.7	77.3*	4.5	48.8*	66.8*
O=c1c2ccccc2[nH]c(=S)n1CCCN1CCN(c2ccccc2F)CC1	24.7	-49.8	7.4	-15.4	66.1*	-3.3	35.9	81.2*
OC(c1cc(C(F)(F)F)nc2c(Cl)cc(Cl)cc12)C1CCCCN1 (centres undefined)	7.0	-45.0	-21.3	18.6	68.2*	3.2	42.0*	48.3*
CCCn1c(C(C)Nc2nc(-c3ccc(Cl)c([N+](=O)[O-])c3)cs2)nc2cc(Cl)c(N3CCCCC3)cc21 (centres undefined)	-2.8	8.4	18.8	-2.1	61.4*	14.3	21.1	.
O=C(NC(=C(Cl)Cl)S(=O)(=O)c1ccc(Cl)cc1)c1ccccc1	-42.7	1.3	-5.2	-1.2	61.7*	26.4	57.8*	13.1
O=C(Nc1ccc(Cl)cc1)Nc1nnc(CSCc2ccccc2Cl)s1	15.0	-5.7	-1.4	-7.2	60.7*	-1.7	15.4	.
O=C(/C=C/c1ccco1)NC(=S)Nc1cccc(-c2nc3ccccc3o2)c1	4.3	-33.5	-29.4	-9.2	59.5*	38.9	53.0*	91.7*
Fc1ccc(-n2cc(-c3ccccc3)[n+]3c2SCC3)cc1	-9.7	-4.1	-11.7	46.1	0.5	1.5	.	.
O=C(OCC(=O)N1CCOCC1)c1cc(-c2ccccc2)nc2ccccc12	.	8.4	.	-55.9	-8.3	8.7	.	.
Cc1ccc(C)c(S(=O)(=O)N2CCN(C(=O)Cc3ccccc3)CC2)c1	-2.1	10.1	.	4.3	18.9	-10.9	.	.
CCOC(=O)C(C)N1CC(=O)N(c2ccccc2)C1=O (centres undefined)	0.2	.	-27.3	2.4	.	.	.	.
